# Measurements taken from PubChem BioAssay AID1494156 (National Center for Advancing Translational Sciences (NCATS), 2020).
# Inconclusive results are not listed. A number with no mark means an inactive call. Active and inactive are the calls of the source. Calls come from the whole dose curve.
# Assay: VSV-G qHTS counterscreen for inhibitors of MERS-S pseudo-typed particle cell entry
# Settings: VSV-G pseudotyped particle cell entry, luciferase counterscreen; series mostly up to 57.1 µM; activity, negative = inhibition: at the top concentration
SMILES,"activity, negative = inhibition [%]",Potency
CN(C/C=C/c1ccccc1)Cc1cccc2ccccc12,-16.4,–
COc1cc2c(cc1Cc1cccc(Cl)c1F)c(=O)c(C(=O)O)cn2[C@H](CO)C(C)C,–,0.192 µM (active)
CC[C@@H]([C@H](C)O)n1ncn(-c2ccc(N3CCN(c4ccc(OC[C@@H]5CO[C@@](Cn6cncn6)(c6ccc(F)cc6F)C5)cc4)CC3)cc2)c1=O,–,6.81 µM (active)
CC(CN(C)C)CN1c2ccccc2CCc2ccccc21 (stereo not drawn),-15,–
CC[C@H](C)C(=O)O[C@H]1C[C@@H](C)C=C2C=C[C@H](C)[C@H](CC[C@@H]3C[C@@H](O)CC(=O)O3)[C@H]21,-2.55,–
COc1cc(NS(C)(=O)=O)ccc1Nc1c2ccccc2nc2ccccc12,–,0.764 µM (active)
C[C@]12CC[C@H](O)C[C@H]1CCC1C2CC[C@]2(C)[C@@H](c3ccc(=O)oc3)C[C@H]3O[C@]132 (stereo partly drawn),–,4.82 µM (active)
N#CC(c1ccc(Cl)cc1)c1c(Cl)cc(-n2ncc(=O)[nH]c2=O)cc1Cl (stereo not drawn),–,3.83 µM (active)
CCN(CC)CCNC(=O)c1c(C)[nH]c(/C=C2\C(=O)Nc3ccc(F)cc32)c1C,–,7.64 µM (active)
CC(C)OC(=O)OCOP(=O)(CO[C@H](C)Cn1cnc2c(N)ncnc21)OCOC(=O)OC(C)C,–,0.0192 µM (active)
CCCCc1oc2ccccc2c1C(=O)c1cc(I)c(OCCN(CC)CC)c(I)c1,–,24.1 µM (active)
O=c1[nH]c(=O)n([C@H]2C[C@H](O)[C@@H](CO)O2)cc1C(F)(F)F,–,2.41 µM (active)
O=C1CCc2ccc(OCCCCN3CCN(c4cccc(Cl)c4Cl)CC3)cc2N1,–,13.6 µM (active)
